# The supplement of paper PMC9262897, “Low-cost anti-mycobacterial drug discovery using engineered E. coli” (Nature Communications, 2022)
# Where a name gives a salt, the structure may show the parent alone. ± gives the standard deviation of the averaged measurements.
# How the values were obtained:
# Assay in all cases: growth (OD600 after 10 h); higher = more growth (less inhibition)
# [1] = system: E. coli TESEC Alr+ wild-type control; details: compound 0.1 mM; raw OD600 reference: median of DMSO wells 0.241, cell-free background 0.041
# Description: (§1)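 TESEC Mtb Alr E. coli, or the Alr+ wild-type control, in 384-well plates with Prestwick library compounds at 0.1 mM and 1% DMSO, across arabinose induction levels of 1E3 to 1E7 nM. Growth is read as OD600 after 10 h at 37 °C in triplicate biological replicates.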
# [2] = system: E. coli TESEC Mtb Alr; details: compound 0.1 mM
# Description: as §1
# [3] = system: E. coli TESEC Mtb Asd; details: compound 0.1 mM
# Description: (§2)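 TESEC E. coli strains in which the native enzyme is deleted and replaced by arabinose-inducible Mtb Asd, DapB, CysH or TrpD, each grown in its selective medium. Strains were screened against the Prestwick library at 0.1 mM and 1% DMSO in 384-well format at low and high arabinose induction. Growth is read as OD600 after 10 h in triplicate.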
# [4] = system: E. coli TESEC Mtb DapB; details: compound 0.1 mM
# Description: as §2
# [5] = system: E. coli TESEC Alr+ wild-type control; details: compound 0.1 mM; raw OD600 reference: median of DMSO wells 0.49, cell-free background 0.052
# Description: (§3)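 TESEC Mtb Alr E. coli (ΔaraC ΔtolC ΔentC Δalr ΔdadX, arabinose-inducible Mtb Alr) or the Alr+ wild-type control strain, grown in defined M9-fructose medium without D-alanine in 96-well plates with Prestwick library compounds at 0.1 mM and 1% DMSO. Low Alr induction is 0.1 µM arabinose and high induction is 10 mM arabinose.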
# [6] = system: E. coli TESEC Mtb Alr; details: compound 0.1 mM; remark: listed apart in the source
# Description: as §3
# [7] = arabinose 1000 nM, raw OD600 reference: median of DMSO wells 0.294, cell-free background 0.041
# [8] = arabinose 10000 nM, raw OD600 reference: median of DMSO wells 0.264, cell-free background 0.041
# [9] = arabinose 100000 nM, raw OD600 reference: median of DMSO wells 0.201, cell-free background 0.041
# [10] = arabinose 1000000 nM, raw OD600 reference: median of DMSO wells 0.193, cell-free background 0.041
# [11] = arabinose 10000000 nM, raw OD600 reference: median of DMSO wells 0.146, cell-free background 0.041
# [12] = arabinose induction (level): High, raw OD600 reference: median of DMSO wells 0.331, cell-free background 0.041
# [13] = arabinose induction (level): Low, raw OD600 reference: median of DMSO wells 0.417, cell-free background 0.041
# [14] = arabinose induction (level): High, raw OD600 reference: median of DMSO wells […], cell-free background 0.041
# [15] = arabinose induction (level): Low, raw OD600 reference: median of DMSO wells 0.227, cell-free background 0.041
# [16] = arabinose 100 nM, raw OD600 reference: median of DMSO wells 0.413, cell-free background 0.052
# [17] = arabinose 10000000 nM, raw OD600 reference: median of DMSO wells […], cell-free background 0.052
Structure (SMILES),growth [1],"growth [2, 7]","growth [2, 8]","growth [2, 9]","growth [2, 10]","growth [2, 11]","growth [3, 12]","growth [3, 13]","growth [4, 14]","growth [4, 15]",growth [5],"growth [6, 16]","growth [6, 17]"
CCN(CC)CC(=O)Nc1c(C)cccc1C [Lidocaine hydrochloride],0.238 ± 0.0076,0.256 ± 0.062,0.273 ± 0.017,0.194 ± 0.01,0.183 ± 0.0033,0.146 ± 0.0067,0.267 ± 0.048,0.403 ± 0.057,0.204 ± 0.0083,0.235 ± 0.048,0.586 ± 0.028,0.41 ± 0.0091,0.345 ± 0.019
CCOc1cc(CC(=O)N[C@@H](CC(C)C)c2ccccc2N2CCCCC2)ccc1C(=O)O [Repaglinide],0.185 ± 0.0042,0.199 ± 0.0075,0.26 ± 0.024,0.175 ± 0.0084,0.174 ± 0.0073,0.155 ± 0.01,0.282 ± 0.03,0.247 ± 0.032,0.168 ± 0.014,0.201 ± 0.031,0.482 ± 0.005,0.4 ± 0.0047,0.306 ± 0.014
C[C@]12C=CC(=O)C=C1CC[C@@H]1[C@@H]2[C@@H](O)C[C@@]2(C)[C@H]1CC[C@]2(O)C(=O)CO [Prednisolone],0.213 ± 0.0043,0.263 ± 0.0084,0.248 ± 0.01,0.162 ± 0.0057,0.147 ± 0.0034,0.13 ± 0.0047,0.258 ± 0.038,0.456 ± 0.034,0.179 ± 0.015,0.254 ± 0.041,0.514 ± 0.065,0.426 ± 0.009,0.306 ± 0.011
COC(=O)C1=C(C)NC(C)=C(C(=O)OC(C)C)C1c1cccc2nonc12 (stereo not given) [Isradipine],0.149 ± 0.0056,0.206 ± 0.0037,0.254 ± 0.015,0.164 ± 0.0057,0.0817 ± 0.0022,0.154 ± 0.0037,0.166 ± 0.018,0.259 ± 0.041,0.19 ± 0.019,0.21 ± 0.011,0.379 ± 0.0051,0.394 ± 0.01,0.167 ± 0.038
CN(C)C(=N)NC(=N)N [Metformin hydrochloride],0.253 ± 0.0099,0.281 ± 0.026,0.258 ± 0.0057,0.238 ± 0.03,0.178 ± 0.0068,0.145 ± 0.0029,0.372 ± 0.032,0.404 ± 0.032,0.218 ± 0.037,0.235 ± 0.043,0.447 ± 0.052,0.404 ± 0.015,0.349 ± 0.032
Cn1cnc2c1c(=O)[nH]c(=O)n2C [Theobromine],0.255 ± 0.0061,0.313 ± 0.018,0.289 ± 0.015,0.218 ± 0.02,0.189 ± 0.0034,0.155 ± 0.011,0.483 ± 0.0089,0.454 ± 0.03,0.206 ± 0.008,0.249 ± 0.036,0.461 ± 0.015,0.404 ± 0.014,0.365 ± 0.022
C[C@@H]1C[C@H]2[C@@H]3C[C@H](F)C4=CC(=O)C=C[C@]4(C)[C@@]3(F)[C@@H](O)C[C@]2(C)[C@@]1(O)C(=O)COC(=O)C(C)(C)C [Flumethasone pivalate],0.207 ± 0.028,0.271 ± 0.028,0.267 ± 0.017,0.209 ± 0.016,0.182 ± 0.022,0.145 ± 0.012,0.256 ± 0.022,0.319 ± 0.066,0.2 ± 0.0088,0.239 ± 0.023,0.521 ± 0.057,0.43 ± 0.025,0.373 ± 0.025
CCCCC(=O)O[C@H]1CC[C@H]2[C@@H]3CCc4cc(O)ccc4[C@H]3CC[C@]12C [Estradiol Valerate],0.252 ± 0.004,0.307 ± 0.0067,0.285 ± 0.0065,0.215 ± 0.016,0.221 ± 0.021,0.13 ± 0.0034,0.404 ± 0.031,0.396 ± 0.048,0.193 ± 0.0052,0.207 ± 0.0061,0.48 ± 0.071,0.436 ± 0.018,0.38 ± 0.0047
CCCCNC(=O)NS(=O)(=O)c1ccc(C)cc1 [Tolbutamide],0.253 ± 0.0049,0.295 ± 0.005,0.243 ± 0.0065,0.191 ± 0.018,0.16 ± 0.006,0.136 ± 0.0022,0.222 ± 0.016,0.405 ± 0.074,0.187 ± 0.021,0.186 ± 0.012,0.521 ± 0.12,0.409 ± 0.006,0.352 ± 0.021
CCn1cc(C(=O)O)c(=O)c2cnc(N3CCNCC3)nc21 [Pipemidic acid],0.116 ± 0.0069,0.0801 ± 0.033,0.063 ± 0.0022,0.117 ± 0.0072,0.0845 ± 0.028,0.147 ± 0.0057,0.157 ± 0.019,0.149 ± 0.014,0.188 ± 0.0053,0.168 ± 0.0065,0.158 ± 0.008,0.156 ± 0.021,0.082 ± 0.0092
O=C(C1CCCCC1)N1CC(=O)N2CCc3ccccc3C2C1 (stereo not given) [Praziquantel],0.207 ± 0.0042,0.251 ± 0.0052,0.237 ± 0.015,0.214 ± 0.021,0.167 ± 0.01,0.141 ± 0.0052,0.391 ± 0.074,0.278 ± 0.026,0.174 ± 0.0068,0.21 ± 0.027,0.447 ± 0.019,0.382 ± 0.0029,0.37 ± 0.025
CNCC(O)c1ccc(OC(=O)C(C)(C)C)c(OC(=O)C(C)(C)C)c1 (stereo not given) [Dipivefrin hydrochloride],0.171 ± 0.01,0.239 ± 0.018,0.255 ± 0.011,0.164 ± 0.016,0.0939 ± 0.0013,0.142 ± 0.004,0.174 ± 0.029,0.269 ± 0.048,0.188 ± 0.023,0.167 ± 0.0099,0.394 ± 0.018,0.391 ± 0.022,0.19 ± 0.014
CNNCc1ccc(C(=O)NC(C)C)cc1 [Procarbazine hydrochloride],0.251 ± 0.0067,0.304 ± 0.012,0.282 ± 0.0077,0.217 ± 0.028,0.177 ± 0.019,0.151 ± 0.0024,0.359 ± 0.043,0.476 ± 0.083,0.2 ± 0.017,0.27 ± 0.022,0.454 ± 0.01,0.4235 ± 0.0022,0.312 ± 0.02
CC(C)NCC(O)COc1cccc2[nH]ccc12 (stereo not given) [Pindolol],0.233 ± 0.0063,0.286 ± 0.024,0.271 ± 0.014,0.203 ± 0.0064,0.179 ± 0.0088,0.142 ± 0.00072,0.393 ± 0.0086,0.403 ± 0.021,0.201 ± 0.011,0.231 ± 0.048,0.474 ± 0.048,0.413 ± 0.0051,0.376 ± 0.013
COc1c(N2C[C@@H]3CCCN[C@@H]3C2)c(F)cc2c(=O)c(C(=O)O)cn(C3CC3)c12 [Moxifloxacin],0.04227 ± 0.00025,0.04077 ± 0.00035,0.0401 ± 0.0003,0.0415 ± 0.0005,0.04013 ± 0.00012,0.0446 ± 0.0054,0.0511 ± 0.0029,0.052 ± 0.0016,0.04903 ± 0.00038,0.04933 ± 0.00035,0.0539 ± 0.0014,0.05287 ± 0.00031,0.0516 ± 0.0013
